Experimental data from PMC11062922 (Nature Chemical Biology, 2023).
Read-outs that look alike come from different tables or passages of the source.

Key:
CHEK1 = conditions: read-out: apparent Kd, n = 1
ERN1 = conditions: read-out: apparent Kd, n = 1
[1] = compound concentrations:100 nM and 1000 nM (sheet 'Lestaurtinib' of Supplementary Table 1),run:Lestaurtinib_02438_R2,Plate:MR008
[2] = compound concentrations:100 nM and 1000 nM (sheet 'Lestaurtinib' of Supplementary Table 1),run:Lestaurtinib_02438_R3,Plate:MR008
[3] = compound concentrations:100 nM and 1000 nM (sheet 'Lestaurtinib' of Supplementary Table 1),run:Lestaurtinib_02443_R2,Plate:MR009
[4] = compound concentrations:100 nM and 1000 nM (sheet 'Lestaurtinib' of Supplementary Table 1),run:Lestaurtinib_02473_R1,Plate:MR010
[5] = compound concentrations:100 nM and 1000 nM (sheet 'Lestaurtinib' of Supplementary Table 1),run:Lestaurtinib_02473_R2,Plate:MR010
[6] = compound concentrations:100 nM and 1000 nM (sheet 'Lestaurtinib' of Supplementary Table 1),run:Lestaurtinib_02482_R3,Plate:MR011
[7] = compound concentrations:100 nM and 1000 nM (sheet 'Lestaurtinib' of Supplementary Table 1),run:Lestaurtinib_02487_R1,Plate:MR012

Lestaurtinib
potency estimated from few doses (CHEK1; compound concentrations:100 nM and 1000 nM (sheet 'Lestaurtinib' of Supplementary Table 1),run:Lestaurtinib_02437_R3,Plate:MR007): 17.2 nM | potency estimated from few doses (CHEK1; [1]): 88.5 nM | potency estimated from few doses (CHEK1; [2]): 99.8 nM | potency estimated from few doses (CHEK1; [3]): 94.3 nM | potency estimated from few doses (CHEK1; [4]): 72.2 nM | potency estimated from few doses (CHEK1; [5]): 70.2 nM | potency estimated from few doses (CHEK1; compound concentrations:100 nM and 1000 nM (sheet 'Lestaurtinib' of Supplementary Table 1),run:Lestaurtinib_02482_R1,Plate:MR011): 78 nM | potency estimated from few doses (CHEK1; [6]): 92.6 nM | potency estimated from few doses (CHEK1; [7]): 69.6 nM | potency estimated from few doses (CHEK1; compound concentrations:100 nM and 1000 nM (sheet 'Lestaurtinib' of Supplementary Table 1),run:Lestaurtinib_02487_R2,Plate:MR012): 86.9 nM | potency estimated from few doses (CHEK1; compound concentrations:100 nM and 1000 nM (sheet 'Lestaurtinib' of Supplementary Table 1),run:Lestaurtinib_02487_R3,Plate:MR012): 87.7 nM | potency estimated from few doses (CHEK1; compound concentrations:100 nM and 1000 nM (sheet 'Lestaurtinib' of Supplementary Table 1),run:Lestaurtinib_02496_R1,Plate:MR013): 92.6 nM | potency estimated from few doses (CHEK1; compound concentrations:100 nM and 1000 nM (sheet 'Lestaurtinib' of Supplementary Table 1),run:Lestaurtinib_02496_R2,Plate:MR013): 79.6 nM | potency estimated from few doses (CHEK1; compound concentrations:100 nM and 1000 nM (sheet 'Lestaurtinib' of Supplementary Table 1),run:Lestaurtinib_02566_R1,Plate:MR014): 88.2 nM | potency estimated from few doses (CHEK1; compound concentrations:100 nM and 1000 nM (sheet 'Lestaurtinib' of Supplementary Table 1),run:Lestaurtinib_02566_R2,Plate:MR014): 75.6 nM | potency estimated from few doses (CHEK1; compound concentrations:100 nM and 1000 nM (sheet 'Lestaurtinib' of Supplementary Table 1),run:Lestaurtinib_02566_R3,Plate:MR014): 66.8 nM | potency estimated from few doses (CHEK1; compound concentrations:100 nM and 1000 nM (sheet 'Lestaurtinib' of Supplementary Table 1),run:Lestaurtinib_02572_R1,Plate:MR015): 89.7 nM | potency estimated from few doses (CHEK1; compound concentrations:100 nM and 1000 nM (sheet 'Lestaurtinib' of Supplementary Table 1),run:Lestaurtinib_02584_R1,Plate:MR017): 76.9 nM | potency estimated from few doses (CHEK1; compound concentrations:100 nM and 1000 nM (sheet 'Lestaurtinib' of Supplementary Table 1),run:Lestaurtinib_02584_R3,Plate:MR017): 87.5 nM | potency estimated from few doses (CHEK1; compound concentrations:100 nM and 1000 nM (sheet 'Lestaurtinib' of Supplementary Table 1),run:Lestaurtinib_02601_R1,Plate:MR018): 98 nM | potency estimated from few doses (CHEK1; compound concentrations:100 nM and 1000 nM (sheet 'Lestaurtinib' of Supplementary Table 1),run:Lestaurtinib_02601_R3,Plate:MR018): 78.8 nM | potency estimated from few doses (CHEK1; compound concentrations:100 nM and 1000 nM (sheet 'Lestaurtinib' of Supplementary Table 1),run:Lestaurtinib_02606_R1,Plate:MR019): 88.5 nM | potency estimated from few doses (CHEK1; compound concentrations:100 nM and 1000 nM (sheet 'Lestaurtinib' of Supplementary Table 1),run:Lestaurtinib_02606_R2,Plate:MR019): 74.1 nM | potency estimated from few doses (CHEK1; compound concentrations:100 nM and 1000 nM (sheet 'Lestaurtinib' of Supplementary Table 1),run:Lestaurtinib_02606_R3,Plate:MR019): 97 nM | potency estimated from few doses (CHEK1; compound concentrations:100 nM and 1000 nM (sheet 'Lestaurtinib' of Supplementary Table 1),run:Lestaurtinib_02624_R2,Plate:MR020): 93 nM | potency estimated from few doses (CHEK1; compound concentrations:100 nM and 1000 nM (sheet 'Lestaurtinib' of Supplementary Table 1),run:Lestaurtinib_02624_R3,Plate:MR020): 79 nM | potency estimated from few doses (CHEK1; compound concentrations:100 nM and 1000 nM (sheet 'Lestaurtinib' of Supplementary Table 1),run:Lestaurtinib_02724_R3,Plate:MR021): 92 nM | potency estimated from few doses (CHEK1; compound concentrations:100 nM and 1000 nM (sheet 'Lestaurtinib' of Supplementary Table 1),run:Lestaurtinib_02741_R1,Plate:MR023): 88 nM | potency estimated from few doses (CHEK1; compound concentrations:100 nM and 1000 nM (sheet 'Lestaurtinib' of Supplementary Table 1),run:Lestaurtinib_02748_R1,Plate:MR024): 69.5 nM | potency estimated from few doses (CHEK1; compound concentrations:100 nM and 1000 nM (sheet 'Lestaurtinib' of Supplementary Table 1),run:Lestaurtinib_02748_R3,Plate:MR024): 80.1 nM | potency estimated from few doses (CHEK1; compound concentrations:100 nM and 1000 nM (sheet 'Lestaurtinib' of Supplementary Table 1),run:Lestaurtinib_02752_R1,Plate:MR025): 75.5 nM | potency estimated from few doses (CHEK1; compound concentrations:100 nM and 1000 nM (sheet 'Lestaurtinib' of Supplementary Table 1),run:Lestaurtinib_02765_R2,Plate:MR026): 98.7 nM | potency estimated from few doses (CHEK1; compound concentrations:100 nM and 1000 nM (sheet 'Lestaurtinib' of Supplementary Table 1),run:Lestaurtinib_02765_R3,Plate:MR026): 75.5 nM | potency estimated from few doses (CHEK1; compound concentrations:100 nM and 1000 nM (sheet 'Lestaurtinib' of Supplementary Table 1),run:Lestaurtinib_02766_R1,Plate:MR027): 92 nM | potency estimated from few doses (CHEK1; compound concentrations:100 nM and 1000 nM (sheet 'Lestaurtinib' of Supplementary Table 1),run:Lestaurtinib_02766_R2,Plate:MR027): 71.2 nM | potency estimated from few doses (CHEK1; compound concentrations:100 nM and 1000 nM (sheet 'Lestaurtinib' of Supplementary Table 1),run:Lestaurtinib_02766_R3,Plate:MR027): 82.7 nM | potency estimated from few doses (CHEK1; compound concentrations:100 nM and 1000 nM (sheet 'Lestaurtinib' of Supplementary Table 1),run:Lestaurtinib_02768_R1,Plate:MR028): 82.7 nM | potency estimated from few doses (CHEK1; compound concentrations:100 nM and 1000 nM (sheet 'Lestaurtinib' of Supplementary Table 1),run:Lestaurtinib_02768_R3,Plate:MR028): 86.1 nM | potency estimated from few doses (CHEK1; compound concentrations:100 nM and 1000 nM (sheet 'Lestaurtinib' of Supplementary Table 1),run:Lestaurtinib_02795_R1,Plate:MR022): 89.5 nM | potency estimated from few doses (CHEK1; compound concentrations:100 nM and 1000 nM (sheet 'Lestaurtinib' of Supplementary Table 1),run:Lestaurtinib_02795_R2,Plate:MR022): 80.2 nM | potency estimated from few doses (CHEK1; compound concentrations:100 nM and 1000 nM (sheet 'Lestaurtinib' of Supplementary Table 1),run:Lestaurtinib_02795_R3,Plate:MR022): 211 nM | potency estimated from few doses (CHEK1; compound concentrations:100 nM and 1000 nM (sheet 'Lestaurtinib' of Supplementary Table 1),run:Lestaurtinib_02802_R1,Plate:MR029): 84.3 nM | potency estimated from few doses (CHEK1; compound concentrations:100 nM and 1000 nM (sheet 'Lestaurtinib' of Supplementary Table 1),run:Lestaurtinib_02802_R2,Plate:MR029): 91.6 nM | potency estimated from few doses (CHEK1; compound concentrations:100 nM and 1000 nM (sheet 'Lestaurtinib' of Supplementary Table 1),run:Lestaurtinib_02802_R3,Plate:MR029): 91.6 nM | potency estimated from few doses (CHEK1; compound concentrations:100 nM and 1000 nM (sheet 'Lestaurtinib' of Supplementary Table 1),run:Lestaurtinib_02896_R1,Plate:MR030): 73.7 nM | potency estimated from few doses (CHEK1; compound concentrations:100 nM and 1000 nM (sheet 'Lestaurtinib' of Supplementary Table 1),run:Lestaurtinib_02896_R2,Plate:MR030): 70 nM | potency estimated from few doses (CHEK1; compound concentrations:100 nM and 1000 nM (sheet 'Lestaurtinib' of Supplementary Table 1),run:Lestaurtinib_02896_R3,Plate:MR030): 66.7 nM | potency estimated from few doses (CHEK1; compound concentrations:100 nM and 1000 nM (sheet 'Lestaurtinib' of Supplementary Table 1),run:Lestaurtinib_03172_R2,Plate:MR031): 83.5 nM | potency estimated from few doses (CHEK1; compound concentrations:100 nM and 1000 nM (sheet 'Lestaurtinib' of Supplementary Table 1),run:Lestaurtinib_03172_R3,Plate:MR031): 94.3 nM | potency estimated from few doses (CHEK1; compound concentrations:100 nM and 1000 nM (sheet 'Lestaurtinib' of Supplementary Table 1),run:Lestaurtinib_03260_R3,Plate:MR033): 67.9 nM | potency estimated from few doses (ERN1; compound concentrations:100 nM and 1000 nM (sheet 'Lestaurtinib' of Supplementary Table 1),run:Lestaurtinib_02339_R1,Plate:MR001): 97.9 nM | potency estimated from few doses (ERN1; compound concentrations:100 nM and 1000 nM (sheet 'Lestaurtinib' of Supplementary Table 1),run:Lestaurtinib_02339_R2,Plate:MR001): 65.8 nM | potency estimated from few doses (ERN1; compound concentrations:100 nM and 1000 nM (sheet 'Lestaurtinib' of Supplementary Table 1),run:Lestaurtinib_02339_R3,Plate:MR001): 47 nM | potency estimated from few doses (ERN1; compound concentrations:100 nM and 1000 nM (sheet 'Lestaurtinib' of Supplementary Table 1),run:Lestaurtinib_02364_R1,Plate:MR002): 75.2 nM | potency estimated from few doses (ERN1; compound concentrations:100 nM and 1000 nM (sheet 'Lestaurtinib' of Supplementary Table 1),run:Lestaurtinib_02364_R2,Plate:MR002): 58.2 nM | potency estimated from few doses (ERN1; compound concentrations:100 nM and 1000 nM (sheet 'Lestaurtinib' of Supplementary Table 1),run:Lestaurtinib_02367_R1,Plate:MR003): 83.4 nM | potency estimated from few doses (ERN1; compound concentrations:100 nM and 1000 nM (sheet 'Lestaurtinib' of Supplementary Table 1),run:Lestaurtinib_02367_R3,Plate:MR003): 76.1 nM | potency estimated from few doses (ERN1; compound concentrations:100 nM and 1000 nM (sheet 'Lestaurtinib' of Supplementary Table 1),run:Lestaurtinib_02381_R1,Plate:MR004): 44.2 nM | potency estimated from few doses (ERN1; compound concentrations:100 nM and 1000 nM (sheet 'Lestaurtinib' of Supplementary Table 1),run:Lestaurtinib_02381_R2,Plate:MR004): 58 nM | potency estimated from few doses (ERN1; compound concentrations:100 nM and 1000 nM (sheet 'Lestaurtinib' of Supplementary Table 1),run:Lestaurtinib_02407_R1,Plate:MR005): 74.7 nM | potency estimated from few doses (ERN1; compound concentrations:100 nM and 1000 nM (sheet 'Lestaurtinib' of Supplementary Table 1),run:Lestaurtinib_02407_R3,Plate:MR005): 65.8 nM | potency estimated from few doses (ERN1; compound concentrations:100 nM and 1000 nM (sheet 'Lestaurtinib' of Supplementary Table 1),run:Lestaurtinib_02422_R1,Plate:MR006): 64.3 nM | potency estimated from few doses (ERN1; compound concentrations:100 nM and 1000 nM (sheet 'Lestaurtinib' of Supplementary Table 1),run:Lestaurtinib_02422_R2,Plate:MR006): 68.1 nM | potency estimated from few doses (ERN1; compound concentrations:100 nM and 1000 nM (sheet 'Lestaurtinib' of Supplementary Table 1),run:Lestaurtinib_02422_R3,Plate:MR006): 67.9 nM | potency estimated from few doses (ERN1; compound concentrations:100 nM and 1000 nM (sheet 'Lestaurtinib' of Supplementary Table 1),run:Lestaurtinib_02438_R1,Plate:MR008): 49.4 nM | potency estimated from few doses (ERN1; [1]): 63.9 nM | potency estimated from few doses (ERN1; [2]): 64.3 nM | potency estimated from few doses (ERN1; compound concentrations:100 nM and 1000 nM (sheet 'Lestaurtinib' of Supplementary Table 1),run:Lestaurtinib_02443_R1,Plate:MR009): 67.3 nM | potency estimated from few doses (ERN1; [3]): 58.1 nM | potency estimated from few doses (ERN1; compound concentrations:100 nM and 1000 nM (sheet 'Lestaurtinib' of Supplementary Table 1),run:Lestaurtinib_02443_R3,Plate:MR009): 63.3 nM | potency estimated from few doses (ERN1; [4]): 52.6 nM | potency estimated from few doses (ERN1; [5]): 60.5 nM | potency estimated from few doses (ERN1; compound concentrations:100 nM and 1000 nM (sheet 'Lestaurtinib' of Supplementary Table 1),run:Lestaurtinib_02473_R3,Plate:MR010): 69.9 nM | potency estimated from few doses (ERN1; [6]): 54.1 nM | potency estimated from few doses (ERN1; [7]): 58.2 nM
